In all, about 37,000 compounds went through this assay and about 290 (0.78%) were called active. Not shown: some 10% with an inconclusive outcome.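 The calls were made as follows: active = mean inhibition of at least 10% in the main channel, exceeding the control channel by a set limit; inconclusive = inhibition of 10% or more but channel gap under a set limit; inactive = mean inhibition below 10%.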 The full list was thinned out, with actives kept by preference.
Test: DUX4 transcriptional activity inhibition in cells – 293T cells, Gaussia and Italica luciferase, primary screen (AID 1224904);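 as to activity change, negative = inhibition: 0% = median of neutral control wells and -100% = median of positive control wells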
Details: 293T-iDUX4 ZSCAN4-Gaussia luciferase reporter, 24 h, stronger effect = lower value, concentration not given here; for Gaussia minus Italica difference: measured here: selective DUX4 reporter inhibition
[1] = measured here: Italica tet-on control reporter

Row | Compound | activity change, negative = inhibition | activity change, negative = inhibition [1] [%] | Gaussia minus Italica difference [%]
1 | COC(=O)[C@@H]1[C@@H](CO)[C@@H]2Cn3c(ccc(-c4ccccc4F)c3=O)[C@@H]2N1CC1CCOCC1 | -4.32% (inactive) | 8.44 | -12.8
2 | CCNC[C@@H]1[C@@H](c2ccccc2)[C@@H](CO)N1C(=O)Cc1ccccn1 | -0.0686% (inactive) | 0.573 | -0.642
3 | C/C=C/c1ccc2c(c1)O[C@@H](CN(C)C(=O)c1ccccn1)[C@H](C)CN([C@@H](C)CO)S2(=O)=O | -2.65% (inactive) | 3.66 | -6.3
4 | COc1ccc(NC(=O)Nc2ccc3c(c2)[C@@H]2C[C@@H](CC(=O)NCc4ccncc4)O[C@@H](CO)[C@@H]2O3)cc1 | -2.23% (inactive) | 2.02 | -4.25
5 | Cc1ccccc1S(=O)(=O)Nc1ccc2c(c1)C(=O)N(C)[C@@H]1CC[C@@H](CC(=O)O)O[C@@H]1CO2 | -2.51% (inactive) | -0.782 | -1.73
6 | CNC[C@H]1Oc2ncc(C#Cc3ccccc3F)cc2C(=O)N([C@H](C)CO)C[C@H]1C | -2.73% (inactive) | -1.01 | -1.72
7 | C[C@@H](O)C#Cc1ccc([C@@H]2[C@H]3CN(C(=O)c4ccc5c(c4)OCO5)CCCCN3[C@H]2CO)cc1 | 1.93% (inactive) | 10.3 | -8.36
8 | C[C@@H]1CN([C@@H](C)CO)C(=O)c2c(c3ccccc3n2C)-c2ccccc2CO[C@@H]1CN(C)S(=O)(=O)c1cccs1 | 10.1% (inactive) | 4.92 | 5.19
9 | COc1ccccc1C#Cc1ccc([C@H]2[C@@H](C#N)N(C(=O)C3CCCCC3)[C@@H]2CO)cc1 | -1.13% (inactive) | -0.0756 | -1.05
10 | Cc1ccccc1-c1ccc(C2[C@@H]3CN(C(=O)C4CCCCC4)C[C@H]2N3)cc1 (stereo partly drawn) | -6.47% (inactive) | -0.357 | -6.12
11 | CCCN1C[C@@H](C)[C@H](OC)CN(C)C(=O)c2ccc(NC(=O)C3CCOCC3)cc2OC[C@@H]1C | 2.85% (inactive) | 6.21 | -3.36
12 | C[C@H](CO)N1C[C@H](C)[C@@H](CN(C)Cc2ccncc2)OCCCC[C@H](C)Oc2ccc(NS(=O)(=O)c3ccc(Cl)cc3)cc2C1=O | 1.79% (inactive) | 8.83 | -7.04
13 | CC=Cc1ccc2n(c1=O)C[C@@H]1[C@@H](CO)[C@H](C(=O)NCCC)[C@H]2N1C(=O)C1CC1 (mixture of isomers) | 3.79% (inactive) | 5.5 | -1.71
14 | CN1C(=O)c2cc(NC(=O)c3ccc(Cl)cc3)ccc2OC[C@@H]2O[C@@H](CC(=O)O)CC[C@H]21 | 3.27% (inactive) | 2.43 | 0.834
15 | C[C@@H]1CN([C@@H](C)CO)C(=O)c2c(c3ccccc3n2C)-c2ccccc2CO[C@H]1CN(C)Cc1cccc(C(=O)O)c1 | -0.025% (inactive) | -8.31 | 8.28
16 | CCCN1C[C@@H](C)[C@@H](OC)CN(C)C(=O)c2cc(NC(=O)Nc3cccc(F)c3)ccc2OC[C@@H]1C | -9.36% (inactive) | -5.66 | -3.7
17 | CCCC#Cc1ccc([C@H]2[C@@H](CO)N3CCCCN(C(=O)c4ccc5c(c4)OCO5)C[C@@H]23)cc1 | -4.6% (inactive) | 3.84 | -8.43
18 | CCC(=O)Nc1ccc2c(c1)C(=O)N(C)C[C@H](OC)[C@@H](C)CN(Cc1nccs1)[C@H](C)CO2 | -5.35% (inactive) | 4.67 | -10
19 | CCCNC(=O)Nc1ccc2c(c1)C(=O)N(C)[C@@H]1CC[C@@H](CC(=O)NC)O[C@H]1CO2 | 5.07% (inactive) | 8.03 | -2.97
20 | O=C(NCC1CC1)[C@@H]1[C@@H](CO)[C@@H]2Cn3c(ccc(-c4ccncc4)c3=O)[C@@H]2N1Cc1cocn1 | -0.331% (inactive) | -1.44 | 1.11
21 | O=C(Cc1ccccc1)N1C[C@@H]2[C@H](c3ccccc31)[C@@H](CO)N2C(=O)C1CCOCC1 | 1% (inactive) | 2.15 | -1.15
22 | O=C(CN1CCOCC1)N1C[C@@H]2N[C@H](C1)C2c1ccc(-c2ccncc2)cc1 (stereo partly drawn) | 15.1% (inactive) | 19.9 | -4.83
23 | CCCNC(=O)N1CCC2(CC1)CN(C(=O)c1cccnc1)[C@@H](CO)c1[nH]c3cc(OC)ccc3c12 | 8.76% (inactive) | -3.75 | 12.5

Row | Compound | activity change, negative = inhibition | activity change, negative = inhibition [1] [%] | Gaussia minus Italica difference [%]
24 | COc1ccccc1NC(=O)N[C@H]1C=C[C@H](CC(=O)N[C@@H](C)c2ccccc2)O[C@H]1CO | -2% (inactive) | -1.1 | -0.906
25 | O=C(Cc1ccccc1)N1C[C@H]2[C@@H](c3ccccc31)[C@H](CO)N2C(=O)C1CCOCC1 | -0.397% (inactive) | -3.56 | 3.16
26 | CC(C)NC(=O)N1[C@H](CO)[C@@H]2c3ccccc3N(C(=O)Nc3cccc(Cl)c3)C[C@@H]21 | 5.76% (inactive) | 2.62 | 3.13
27 | O=C(Nc1ccccc1)N1C[C@H]2[C@@H](c3ccccc31)[C@H](CO)N2Cc1ccc(F)cc1 | -5.39% (inactive) | -0.0374 | -5.35
28 | O=C(C[C@@H]1CC[C@H]2[C@@H](COC[C@@H](O)CN2C(=O)Nc2ccc(Cl)cc2)O1)NC1Cc2ccccc2C1 | 3.16% (inactive) | 10.4 | -7.28
29 | COc1ccccc1NC(=O)N1[C@@H]2CNC[C@H]1C2c1ccc(-c2ccccc2C)cc1 (stereo partly drawn) | 17.2% (inactive) | 3.5 | 13.7
30 | C[C@@H]1CN([C@H](C)CO)C(=O)c2c(c3ccccc3n2C)-c2ccccc2CO[C@@H]1CN(C)Cc1ccc(F)cc1 | -34.5% (active) | -8.76 | -25.8
31 | CCCNC(=O)C[C@H]1CC[C@H]2[C@H](COc3ccc(NC(=O)CC)cc3C(=O)N2C)O1 | 2.97% (inactive) | -1.81 | 4.79
32 | C[C@H]1CN([C@@H](C)CO)C(=O)c2c(c3ccccc3n2C)-c2ccccc2CO[C@H]1CN(C)Cc1ccc2c(c1)OCO2 | 3.62% (inactive) | -0.444 | 4.06
33 | CN1c2ccc(Br)cc2[C@@H]2[C@@H](CCN2C(=O)Cc2ccccc2)[C@@H]1CO | 6.02% (inactive) | 3.73 | 2.29
34 | O=C(C[C@@H]1CC[C@@H]2[C@H](COC[C@H](O)CN2Cc2cccc(F)c2)O1)NCc1ccncc1 | 6.79% (inactive) | -2.25 | 9.04
35 | CCC(=O)N1CCC2(CC1)CN(Cc1cccc(Cl)c1)[C@@H](CO)c1c2c2ccc(OC)cc2n1C | -5.44% (inactive) | -3.43 | -2.02
36 | CN1CCN(C(=O)C[C@@H]2CC[C@@H]3[C@H](COC[C@@H](O)CN3Cc3cccc(F)c3)O2)CC1 | 4.3% (inactive) | -1.22 | 5.51
37 | CC(C)OC(=O)N(C)C[C@@H]1OCc2ccccc2-c2c(n(C)c3ccccc23)C(=O)N([C@H](C)CO)C[C@H]1C | -4.14% (inactive) | -0.897 | -3.24
38 | CN1C(=O)c2cc(NC(=O)Nc3ccccc3F)ccc2OC[C@H]2O[C@@H](CC(=O)Nc3cccc(Cl)c3)CC[C@@H]21 | 2.01% (inactive) | 1.81 | 0.199
39 | CC(C)CN(C[C@@H]1N[C@@H](CO)[C@H]1c1ccccc1)C(=O)CN(C)C | 0.487% (inactive) | 0.95 | -0.462
40 | CN1C(=O)c2cc(NC(=O)c3cnccn3)ccc2OC[C@@H]2O[C@H](CC(=O)NC3CCC3)CC[C@@H]21 | 3.24% (inactive) | 0.171 | 3.07
41 | CCC(=O)N1C[C@@H](C)[C@H](OC)CN(C)C(=O)c2cc(NC(=O)c3cc(C)on3)ccc2OC[C@@H]1C | -1.43% (inactive) | 2.42 | -3.85
42 | CCN(C[C@@H]1[C@@H](c2ccccc2)[C@H](CO)N1C(C)=O)C(=O)NC(C)C | -4.96% (inactive) | -1.07 | -3.89
43 | COc1ccc(S(=O)(=O)N2CC[C@@H]3[C@@H](CO)Nc4ccc(C#Cc5cccnc5)cc4[C@@H]32)cc1 | 2.41% (inactive) | -7.96 | 10.4
44 | COc1ccc(S(=O)(=O)Nc2ccc3c(c2)C(=O)N([C@@H](C)CO)C[C@@H](C)[C@H](CN(C)C(=O)CCC(F)(F)F)OCCCC[C@H](C)O3)cc1 | -0.224% (inactive) | 1.87 | -2.09
45 | COCC(=O)N1[C@H](CNC(=O)c2ccccn2)[C@H](c2ccccc2)[C@@H]1CO | -0.865% (inactive) | 1.68 | -2.54
46 | CCCNC(=O)C[C@H]1CC[C@H]2[C@@H](COc3ccc(NC(=O)Nc4c(C)noc4C)cc3C(=O)N2C)O1 | 1.35% (inactive) | 1.62 | -0.269
